FAS-TE inh: FAS thioesterase (human) inhibition | recombinant FAS-TE, OMFH fluorogenic substrate, fluorescence endpoint | actives 0.67% (n = 360,000) | AID 602261 | inhibition, % at 15 µM;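 active means compounds whose normalised, plate-corrected inhibition of enzyme fluorescence in the single-dose primary screen is 50% or more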;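 further: 0% = DMSO with enzyme and 100% = substrate without enzyme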
NadD block: blocks S. aureus nicotinate mononucleotide adenylyltransferase; inhibition, % at 20 µM; purified NadD enzyme, colorimetric absorbance read-out; actives 0.78% (n = 360,000); in the data active means inhibition above about 26%
NR3A LBD binder: NR3A (human) ligand-binding domain modulation; NR3A LBD differential scanning fluorimetry, Tm shift; 0% = protein alone, 100% = glycine-bound protein; Tm shift relative to glycine control, % at 25 µM; actives 2.5% (n = 340,000);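 active means melting temperature shift of at least 10% of the positive control shift, at one fixed dose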
rCAG RNA binder: r(CAG) repeat RNA binding; inhibition, % at 3 µM; TO-PRO-1 dye displacement fluorescence; AID 651821; actives 1.3% (n = 370,000);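 active means inhibition above the plate cutoff, the mean of all test compounds on that plate plus 3 SD, cut at about 35% in these data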;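 further: 0% = DMSO alone and 100% = 100 µM mitoxantrone as full dye displacement; higher means more dye released from RNA so lower well fluorescence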
NadD conf: confirmation of Staphylococcus aureus NadD inhibitors | AID 624309 | purified S. aureus NadD, colorimetric enzyme assay | shares compounds with NadD block | inhibition, % at 20 µM | actives 13% (n = 2,000); in the data active means inhibition mostly above about 42%, no sharp cut-off; inactive means mostly below about 42%
The depositor's hits bear a star; . = no result shown. Sampled rows, rich in hits. Any-hit rate of the full collection: about 4.3%.

SMILES | FAS-TE inh | NadD block | NR3A LBD binder | rCAG RNA binder | NadD conf
Cc1sc2nc(COC(=O)c3cccc(S(=O)(=O)N(C)c4ccccc4)c3)[nH]c(=O)c2c1C | 0 | 37* | -4 | 13 | 4
O=C1NC(=O)/C(=C/c2ccc(-c3cccc([N+](=O)[O-])c3)o2)S1 | -2 | 45* | -2 | 16 | 5
COC(=O)c1c(NC(=O)c2ccc(C)c(S(=O)(=O)Nc3ccccc3C)c2)sc2c1CCCC2 | 29 | 22* | -2 | 1 | -7
CCCN(CCC)S(=O)(=O)c1ccc(C(=O)NNc2nc(-c3ccccc3)c3cc(Br)ccc3n2)cc1 | 22 | 36* | -15 | 22 | 3
Cc1cccn2c(=O)c3cc(C(N)=S)c(=N)n(CCCN4CCOCC4)c3nc12 | -5 | 36* | -14 | 3 | -8
CN(C)c1ccc(Sc2nnc(NC(=O)Nc3ccc(Cl)cc3Cl)s2)cc1 | -4 | 39* | -3 | 1 | 7
COc1ccc(-c2[nH]n(-c3ccc([N+](=O)[O-])cc3)c(=O)c2C=NCc2ccncc2)cc1 | 25 | 29* | -1 | 21 | 4
COC(=O)[C@]12C[C@H](CC(=O)NCc3cccc(C(F)(F)F)c3)C(=O)N(Cc3ccc(Cl)cc3Cl)C1=C[C@H](C(C)(C)C)O[C@@H]2C | . | . | . | 3 | .
CC(=O)c1c(C)oc2ccc(NS(=O)(=O)c3ccc(O)c(C(=O)O)c3)cc12 | -6 | -3 | -1 | 19 | .
CSc1ccc(Oc2cccc3c2S(=O)(=O)N(C2CC2)C[C@@H](COCc2ccccc2)O3)cc1C | . | . | . | 8 | .
COC(=O)C1=C(C)N(C)C(=NCc2ccc(OC)cc2)NC1c1ccccc1 (configuration not stated) | . | . | . | 7 | .
CN(C)c1ccc(C(CN)c2c[nH]c3ccccc23)cc1 (configuration not stated) | -35 | 31* | -1 | 13 | 11
O=C(NC(=S)Nc1cc([N+](=O)[O-])ccc1O)c1ccc2c(c1)OCO2 | 12 | 1 | 9 | 9 | .
C=C(C)[C@H]1CC=C(C(=O)O)CC1 | . | . | 2 | . | .
Cc1n[nH]c(C)c1S(=O)(=O)NCCc1c[nH]c2ccccc12 | . | . | . | 2 | .
S=C(NCCc1ccccc1)Nc1ccccc1Cl | -5 | 4 | 1 | 4 | .
O=C(c1cc(-c2ccco2)nc2ccccc12)N1CCN(Cc2ccccc2)CC1 | -5 | 11 | 0 | 13 | .
CN(C)CCCNC(=O)c1ccc(-c2nc(-c3ccc(Cl)cc3)cs2)cc1 | -6 | -7 | -1 | 13 | .
COc1ccc(Br)cc1/C=N/NC(=O)c1nc(-c2ccccc2)n2c1CCCCC2 | 24 | 39* | 0 | -3 | 13
COC(=O)[C@]12C[C@H](CC(=O)N3CCCC3)C(=O)N(Cc3ccccc3)C1=C[C@H](C(C)(C)C)O[C@@H]2C | . | . | . | 0 | .
Clc1cccc(-c2ccc(/C=N/n3cnnc3)o2)c1 | 2 | -6 | -2 | -1 | .
COCC(C)n1c(C)cc(C(=O)CN2c3cccc4cccc(c34)S2(=O)=O)c1C (configuration not stated) | 18 | -3 | 0 | 4 | .
CCC(=O)N[C@@H]1C[C@@H]2O[C@@H](CO)CC[C@@H]2O[C@@H]1CCc1ccc(-c2cccc(OC)c2)cc1 | . | . | . | 0 | .
COc1cc(/C=C2/SC(=O)NC2=O)ccc1OC(=O)c1ccco1 | -6 | 8 | -5 | 13 | .
CC(=O)NNc1nc(-c2ccc(NC(C)=O)cc2)cs1 | -9 | 1 | 0 | 2 | .
SMILES | FAS-TE inh | NadD block | NR3A LBD binder | rCAG RNA binder | NadD conf
O=C(CSc1nc2c(cnn2-c2ccc(F)cc2)c(=O)[nH]1)N1N=C(c2cccs2)CC1c1ccc(F)cc1 (configuration not stated) | 34 | 54* | . | 6 | 1
CC1CCCN(C(=S)SCC(=O)c2cc(Br)cc(Br)c2O)C1 (configuration not stated) | 16 | 64* | -4 | 26 | 10
Nc1ccc2nc(-c3ccc(N)c(Cl)c3)[nH]c2c1 | 3 | 41* | 16* | 15 | 18
COc1ccc(/C=N/NC(=O)c2nc(-c3ccccc3)cc(-c3ccccc3)n2)cc1 | 30 | 39* | 1 | 10 | 6
CCOc1ccc(NC(=O)c2ccc(S(=O)(=O)N3CCOCC3)cc2)cc1 | 0 | -12 | -27 | 0 | .
O=C(CSc1nnc(-c2cc3ccccc3cc2O)n1Cc1ccco1)N1CCc2ccccc2C1 | 24 | 41* | 0 | 17 | 54*
S=C(Nc1ccc(Oc2ccc(NC(=S)NC3CCCCC3)cc2)cc1)NC1CCCCC1 | 32 | 35* | 32* | 19 | 31
CC(=O)N1CCCN(S(=O)(=O)c2ccc3c(c2)oc(=O)n3C)CC1 | . | . | . | 0 | .
O=C(CNc1cccc2ccccc12)N/N=C/c1ccccn1 | 0 | 48* | -1 | 7 | 1
O=C(Nc1nc(C2C3CC4CC(C3)CC2C4)cs1)c1cc2cc([N+](=O)[O-])ccc2oc1=O (configuration not stated) | -1 | 35* | -1 | 16 | 4
COc1cc(OC)cc(C(=O)NNc2nc3cc4c(cc3s2)OCO4)c1 | 1 | -3 | -1 | 10 | .
O=C(Nc1cccc(-c2csc(Nc3ccccc3)n2)c1)c1cc([N+](=O)[O-])cc(C(F)(F)F)c1 | 4 | 37* | 8 | 18 | 9
O=c1[nH]c2cc([N+](=O)[O-])ccc2c2cc(Br)ccc12 | -4 | 38* | . | 21 | 11
COc1cccc(C(=O)NCCN2C(=O)C3C4C=CC(C4)C3C2=O)c1 (configuration not stated) | . | . | . | 1 | .
O=C(CSc1nc2ccc(Cl)cc2[nH]1)c1ccc2c(c1)OCO2 | -1 | 1 | -16 | 6 | .
CCOC(=O)C1CCCN(S(=O)(=O)c2cc3c(cc2Br)CCN3C(=O)CC)C1 (configuration not stated) | . | . | . | 3 | .
O=c1[nH]c(/C=C/c2ccc([N+](=O)[O-])cc2)c([N+](=O)[O-])c(=O)[nH]1 | 2 | -2 | -3 | 14 | .
O=C(O)c1nn(Cc2ncc(-c3cccc(Cl)c3)o2)c(=O)c2ccccc12 | 10 | 34* | -3 | 11 | 16
COc1ccc(/C=C/C(=O)NC(=S)Nc2ccc(S(=O)(=O)Nc3cc(OC)ncn3)cc2)cc1 | 0 | 54* | 1 | 17 | 35
CC(COc1ccc([N+](=O)[O-])cc1Cl)CN1CCC(C(O)(c2ccccc2)c2ccccc2)CC1 (configuration not stated) | . | . | . | 4 | .
CCOC(=O)c1sc(NC(=O)c2cc(-c3ccccc3C)nc3ccccc23)c(C#N)c1C | 31 | 48* | 24* | 15 | 29
COC(=O)Nc1ccc(S(=O)(=O)N2CCC(C(=O)N3CCC(C)CC3)CC2)cc1 | 2 | -2 | 0 | -1 | .
COc1cc(NS(=O)(=O)c2ccc(N/C=C(\C#N)c3nc4cc(Cl)ccc4o3)cc2)nc(OC)n1 | 10 | 39* | 6 | 9 | 38
